NIH3T3 tox = NIH 3T3 cell cytotoxicity | actives 4.3% (n = 94,000) | Potency, µM (titrated, usually from 96.7 µM), without a hit: at the highest dose activity change, negative = cytotoxicity, actives largely listed as inhibitors | NIH 3T3 viability, CellTiter-Glo ATP luminescence, 48-72 h; further: nearly all actives have a fitted effect of over 55% in size
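Cytotoxicity is measured as loss of cellular ATP: NIH 3T3 cells (400/well) are exposed to compound for 48 or 72 hr at 37 °C, then CellTiter-Glo luminescence is imaged after 10 min at room temperature.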
HEK293 tox = HEK 293 cell cytotoxicity; AID 1345083; HEK 293 viability, ATP luminescence (CellTiter-Glo), 48-72 h; actives 6.6% (n = 94,000); Potency, µM (top dose mostly 115 µM), without a hit: at the highest dose activity change, negative = cytotoxicity, actives largely listed as inhibitors; further: nearly all actives have a fitted effect of over 60% in size
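CellTiter-Glo luminescence (cellular ATP) was read after 48 or 72 hr of compound exposure at 37 degree Celsius. Cells were HEK 293 plated at 250 cells/well.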
FLuc inh = Photinus pyralis luciferase inhibition; purified P. pyralis luciferase, luminescence, biochemical; P08659; AID 1347043; actives 2.5% (n = 76,000); Potency, µM (highest dose often 115 µM), usual class: inhibitors; further: nearly all actives have a fitted effect of over 65% in size
Target sequence (P08659 whole entry, looked up): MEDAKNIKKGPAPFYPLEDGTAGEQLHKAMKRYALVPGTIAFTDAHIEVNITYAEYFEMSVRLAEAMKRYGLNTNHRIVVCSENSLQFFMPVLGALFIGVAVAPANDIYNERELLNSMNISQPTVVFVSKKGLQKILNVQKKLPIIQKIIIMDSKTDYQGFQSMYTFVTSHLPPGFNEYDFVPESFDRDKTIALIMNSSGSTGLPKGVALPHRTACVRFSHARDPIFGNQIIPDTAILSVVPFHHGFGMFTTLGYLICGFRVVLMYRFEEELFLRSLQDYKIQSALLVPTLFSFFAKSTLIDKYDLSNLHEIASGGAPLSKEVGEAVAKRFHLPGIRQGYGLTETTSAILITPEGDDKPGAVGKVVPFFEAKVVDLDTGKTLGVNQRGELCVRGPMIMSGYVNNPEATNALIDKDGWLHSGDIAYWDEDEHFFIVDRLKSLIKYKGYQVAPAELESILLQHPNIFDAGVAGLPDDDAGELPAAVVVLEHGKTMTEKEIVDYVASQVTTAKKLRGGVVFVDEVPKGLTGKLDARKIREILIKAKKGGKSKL
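Inhibitors were tested against purified firefly luciferase in a biochemical, low-substrate format (both substrates at 10uM) and luminescence measured with a CCD imager.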
NPR1 antag = blocks ANP-stimulated signaling of human Npr1 receptor; P16066; HEK293 hNpr1 GloSensor cGMP, ANP-stimulated luminescence; Potency, µM (series often up to 46.3 µM), without a hit: at the top dose activity change, negative = inhibition, hits mostly inhibitors; actives 1.6% (n = 76,000); AID 1347048; calls by dose curve; further: nearly all actives have a fitted effect of over 60% in size
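Compound pre-incubated 30 min at room temperature on GloSensor-loaded HEK293 cells stably carrying hNpr1 and the pGS-40F cGMP biosensor. Stimulation uses hNppA at 0.1 nM final; luminescence is taken at baseline and 20 min post-agonist.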
Active calls of the source: *; [ ] = remark or other dose. Shown are actives, neighbours in structure and some others; about 11% of the full set was active somewhere. Unless noted, the call rests on the fitted dose curve; in most records, active means well fitted curve in the direction sought with a large enough effect; inconclusive means small, poorly fitted or top-dose-only effect, or another doubt; inactive means no such curve, though single readings can be large; an effect the other way counts as inactive or inconclusive. On the % scale 0 is the no-effect control and ±100 the full control effect; potency means the concentration at half of the fitted maximal effect.

Screening COc1ccc(F)cc1-c1cccc(C(=O)NCCN[S+](=O)([O-])CCC(F)(F)F)c1 returned NIH3T3 tox inconclusive and HEK293 tox 79.4µM*.
Screening O=C(O)CCC(=O)NC[C@H]1Cn2c(-c3ccc(Cl)cc3)cnc2CO1 returned NIH3T3 tox -1.5%[138 µM], HEK293 tox inactive, FLuc inh inactive and NPR1 antag 0.9%[70.6 µM].
`Cc1cccc(S(=O)(=O)N2CCCN(C)c3ccccc32)c1` gave NIH3T3 tox inconclusive, HEK293 tox inconclusive, FLuc inh inactive and NPR1 antag -6.2%.
Screening CCOC(=O)C1CCN(C(=O)C2CCc3nnc(-c4cccc(C(F)(F)F)c4)n32)CC1 (centres undefined) returned NIH3T3 tox -29.8% and HEK293 tox -34.9%.
For CCNC(=O)c1c(C)oc2c1CN(Cc1sccc1C)CC2 the results were NIH3T3 tox inconclusive, HEK293 tox inconclusive, FLuc inh inactive and NPR1 antag -17.0%.
O=C(CCN1CCCCO1)N1CCCC(CCc2ccc(F)c(F)c2)C1 (centres undefined) was read as NIH3T3 tox -18.0%, HEK293 tox inconclusive, FLuc inh inactive and NPR1 antag 9.4%.
For O=C1N(C2CCN(C3CCC3)CC2)C(c2ccncc2)C12CCCCC2 (centres undefined) the results were NIH3T3 tox -24.0%, HEK293 tox -8.6%, FLuc inh inactive and NPR1 antag 9.1%.
For Cc1ncsc1CN1CCC(Cc2ncc(C)n2CC2CC2)C1 (centres undefined) the results were NIH3T3 tox 2.8%, HEK293 tox -3.3%, FLuc inh inactive and NPR1 antag 7.0%.
For COC[C@@H]1CNC[C@H]1c1nc(C)no1 the results were NIH3T3 tox -6.8%, HEK293 tox 89.1µM*, FLuc inh inactive and NPR1 antag -4.4%.
COc1ccc(-c2nnc(C[C@@H]3C[C@@H](C(C)C)[C@H](CN(C)CCC#N)C=C3C)o2)cc1 was read as NIH3T3 tox 89.1µM*, HEK293 tox 63.1µM*, FLuc inh inactive and NPR1 antag inconclusive.
For COc1ccccc1-c1ccnc(N[C@H]2CO[C@H]3[C@@H]2OC[C@@H]3NS(=O)(=O)c2ccc3ccccc3c2)n1 the results were NIH3T3 tox inconclusive, HEK293 tox 31.6µM*, FLuc inh inactive and NPR1 antag inconclusive.
`COCCn1ccc2c(C3=CCOCC3)nc(-c3cccc4[nH]ccc34)cc21` gave NIH3T3 tox 50.1µM*, HEK293 tox 28.2µM*, FLuc inh inactive and NPR1 antag -1.3%[70.6 µM].
CNC(=O)c1cc(C)nc2onc(C3CCN(C(=O)Nc4ccc(Cl)cc4)CC3)c12 was read as NIH3T3 tox -30.7% and HEK293 tox -10.4%.
Screening Cc1cccc(C)c1N1C(C(=O)OC(C)(C)C)=C(O)c2ccccc2S1(=O)=O returned NIH3T3 tox 20µM* and HEK293 tox inconclusive.
For CCN(CC)CC(=O)N1CCC(C(=O)Nc2ccc(-c3nc4ccccc4o3)cc2)CC1 the results were NIH3T3 tox 22.4µM*, HEK293 tox 22.4µM*, FLuc inh inactive and NPR1 antag 1.4%.
For CN1CCC(N2CC[C@H](c3nc4ccc(C(F)(F)F)cc4[nH]3)C2)CC1 the results were NIH3T3 tox 89.1µM*, HEK293 tox inconclusive, FLuc inh inactive and NPR1 antag -4.3%[70.6 µM].
O=C(NCc1ccc(F)cc1)c1ccc2nnc(-c3cccc(C(F)(F)F)c3)n2c1 was read as NIH3T3 tox inconclusive and HEK293 tox 39.8µM*.
COC1CN(c2cccc(F)c2)C12CCN(C(=O)NC(C)(C)C)CC2 (centres undefined) was read as NIH3T3 tox -18.1%, HEK293 tox inconclusive, FLuc inh inactive and NPR1 antag -0.5%.
`CCN1CCC(N2CCC3(CC2)NCCc2c3[nH]c3ccc(OC)cc23)CC1` gave NIH3T3 tox 31.6µM*, HEK293 tox 31.6µM*, FLuc inh inactive and NPR1 antag 2.5%.
`COc1ccc(C(=O)Nc2ccc(-c3noc([C@@H]4CCCN4Cc4ccc(Cl)cc4)n3)cn2)cc1` gave NIH3T3 tox inconclusive, HEK293 tox inconclusive, FLuc inh inactive and NPR1 antag inconclusive.
Screening CCNC(=O)c1cccc2c1CCN2C(=O)Nc1ccc(C)cc1 returned NIH3T3 tox inconclusive, HEK293 tox inconclusive, FLuc inh 0.282µM* and NPR1 antag 2.24µM*.
`O=C(CN1CCOCC1)N1CCNc2cnc(Nc3ccc(-n4ccnc4)cc3)nc2C1` gave NIH3T3 tox 39.8µM*, HEK293 tox inactive, FLuc inh inactive and NPR1 antag -2.4%[70.6 µM].
For Cc1noc(C)c1-c1cc2cc(CNC3CC3)oc2c(NC2CCN(C)CC2)n1 the results were NIH3T3 tox inconclusive, HEK293 tox 39.8µM*, FLuc inh inactive and NPR1 antag -1.6%[70.6 µM].
Clc1cccc(CN2CC[C@H](c3nc4ccccc4o3)C2)c1 was read as NIH3T3 tox -20.0%[174 µM], HEK293 tox inconclusive, FLuc inh inactive and NPR1 antag -7.3%[70.6 µM].
Screening Cc1ccccc1CC(=O)N1CCC(Cc2nc(-c3cnccn3)no2)CC1 returned NIH3T3 tox -5.4%, HEK293 tox 5.8%, FLuc inh inactive and NPR1 antag -0.3%.
Screening COc1ccc(-c2nc(N3CCOCC3)cc3c2CN(Cc2cnn(C)c2)C3=O)cn1 returned NIH3T3 tox inconclusive, HEK293 tox -27.3%[172 µM], FLuc inh inactive and NPR1 antag 3.2%[70.6 µM].
For CN(c1ccccc1)c1cc(=O)c2ccnc(NCCc3ccccn3)c2o1 the results were NIH3T3 tox 25.1µM*, HEK293 tox inconclusive, FLuc inh inactive and NPR1 antag 0.8%[70.6 µM].
COc1ccccc1Nc1ncc2c(n1)CN(C(=O)c1cccc(O)c1)CCN2 was read as NIH3T3 tox -3.0%[138 µM], HEK293 tox 100µM*, FLuc inh inactive and NPR1 antag -26.0%[70.6 µM].
Screening COCCCn1c(C)cnc1C1CCN(C(=O)c2ccc(C)nc2)C1 (centres undefined) returned NIH3T3 tox -10.2% and HEK293 tox -3.6%.
`CC(C)S(=O)(=O)c1ncc(CN(CCO)Cc2ccccc2)n1CCc1ccccc1` gave NIH3T3 tox -6.6%, HEK293 tox inconclusive, FLuc inh inactive and NPR1 antag 1.1%.
For COCCNC(=O)c1cc(C2CC2)nc2c1c(C1CCCN1)nn2-c1ccccc1 (centres undefined) the results were NIH3T3 tox inconclusive and HEK293 tox 79.4µM*.
CN1CCN(C(=O)c2ccnc(-c3nnc4ccc(N(C)c5ccccc5)nn34)c2)CC1 was read as NIH3T3 tox 10µM*, HEK293 tox -2.0%[172 µM], FLuc inh inactive and NPR1 antag 3.6%[70.6 µM].

Source: PubChem BioAssay (National Center for Advancing Translational Sciences (NCATS))
